# Assay outcomes from PubChem BioAssay.
# Pf growth 48h – inhibits P. falciparum growth in the first generation, 48 h. P. falciparum luciferase growth in erythrocytes, 48 h. Potency, µM (titrated, usually from 28.7 µM), inactives show at the highest dose activity change, negative = inhibition, most hits filed as inhibitors. 310,000 compounds, 5.9% hits; further: on the % scale 0 is the no-effect control and ±100 the full control effect
#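 Read-out is firefly luciferase luminescence from an integrated reporter in P. falciparum, so falling signal marks reduced parasite growth. Infected erythrocytes were at 2% hematocrit and 0.1% parasitemia (final) in Albumax-supplemented RPMI 1640.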
# HCV inh – blocks hepatitis C virus | Huh7.5.1 HCVcc-Cre infection, luciferase reporter, 44 h | Potency, µM (titrated, usually from 41.8 µM), for the others: at the highest dose activity change, negative = inhibition, hits mostly inhibitors | 340,000 compounds, 3.4% hits; further: on the % scale 0 is the no-effect control and ±100 the full control effect
#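 After 44 h co-culture of compound, cells and HCVcc-Cre (~0.5 moi), substrate is added for 15 min at room temperature and luciferase measured over 15 sec. Cells were seeded at 1,000/well and pre-cultured 4 h.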
# AMA1-RON2 inh – AMA1-RON2 (P. falciparum) interaction inhibition; AlphaScreen AMA1-biotinylated RON2 peptide binding; Potency, µM (top dose mostly 58.2 µM), without a hit: at the highest dose activity change, negative = inhibition, hits mostly inhibitors; 360,000 compounds, 0.2% hits;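 further: 0% = vehicle wells and -100% = peptide control; nearly all actives have a fitted effect of over 45% in size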
#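 AMA1 (3D7) with his tag at 25 nM final met compounds first, then biotinylated RON2 peptide at 25 nM; detection used donor plus acceptor beads, 10 µg/mL apiece, read by AlphaScreen after 30 min at room temperature.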
# Pf growth 96h – inhibits malaria parasite growth, 96 h. P. falciparum luciferase reporter growth, 96 h. Potency, µM (highest dose often 28.7 µM), inactives show at the highest dose activity change, negative = inhibition, hits mostly inhibitors. 320,000 compounds, 6.9% hits; further: on the % scale 0 is the no-effect control and ±100 the full control effect
#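 Luminescence readout: decreased luciferase signal marks inhibited growth of reporter-expressing P. falciparum in infected red cells (2% hematocrit, 0.05% parasitemia final), exposed to compound two generations (96 h, 37 C, 5% CO2).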
# SARS PLpro yeast – blocks SARS-CoV papain-like protease in a yeast assay | 330,000 compounds, 0.19% hits | S. cerevisiae expressing SARS-CoV PLpro, growth rescue | Potency, µM (doses to about 32.9 µM), for the others: at the top dose activity, positive = growth rescue, usual class: activators | AID 485353; calls by dose curve; further: 0% is about no effect; nearly all actives have a fitted effect of over 55% in size
# NS1 function inh – blocks influenza NS1 protein function | Potency, µM (highest dose often 46.1 µM), inactives show at the top dose activity, positive = more growth | 270,000 compounds, 0.4% hits | AID 2326; calls by dose curve; further: actives are rising curves; nearly all actives have a fitted effect of over 50% in size
#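 In this qHTS, NS1 from influenza A is expressed in budding yeast, where it slows growth. Cells are switched from glucose to 2% galactose medium (pH 6.0, -URA), treated with compound, and growth recovery is read at OD600.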
# * marks the source's active call; other numbers are inactive results; ? = inconclusive; / = no result shown; [ ] = remark or other dose. A selection: hits, their analogues and other compounds. The true share with any hit is near 12%. Unless noted, the call rests on the fitted dose curve; in most records, active means well fitted curve in the direction sought with a large enough effect; inconclusive means small, poorly fitted or top-dose-only effect, or another doubt; inactive means no such curve, though single readings can be large; an effect the other way counts as inactive or inconclusive. Potency means the concentration at half of the fitted maximal effect.
SMILES,Pf growth 48h,HCV inh,AMA1-RON2 inh,Pf growth 96h,SARS PLpro yeast,NS1 function inh
O=C(Cc1ccc(Br)cc1)NC1CCN(Cc2ccccc2)CC1,-12%,10µM*,8%,-22%,0%,-14%
COc1ccccc1C(CC(=O)Nc1nccs1)c1ccco1 (configuration not stated),2.9µM*,-4%,-1%,6.6µM*,6%,3%
Cc1cc(C)c(C)c(OCC(O)CN2CCN(c3ccccn3)CC2)c1 (configuration not stated),14%,-5%,-2%,1%,5%,-12%
CCOc1ccccc1NC(=O)Cn1nnc(C(=O)NCc2ccc3c(c2)OCO3)c1N,?,-8%,-5%,16%,-4%,2%
COc1ccc(S(=O)(=O)NC(=O)C2(C)CCN2C(=O)c2cccc(F)c2)cc1 (configuration not stated),/,/,4%,/,/,/
COC(=O)C1=C(c2cccc(OCc3ccccc3)c2)C[C@@H]2CC[C@H]1N2C(=O)NCCOc1ccccc1Cl,13µM*,?,-14%,?,5%,/
CCOC(=O)C(CCCOc1ccccc1C)C(=O)OCC,-22%,?,52%,9.3µM*,-29%,-50%
Cc1ccc(/C=N\NC(=O)/C(=C\Nc2nccc(C)n2)NC(=O)c2ccccc2)cc1,76%,?,-8%,4%,2%,-26%
CC(C)NC(=O)C1(C)CCCN1C(=O)c1ccc2c(c1)C(C)(C)CCC2(C)C (configuration not stated),/,/,2%,/,/,/
COc1cc2c(cc1OC)C1=NC(=O)CN1C(SCc1ccccc1)=N2,10µM*,?,-5%,/,3%,13%
c1ccc(-c2onc(-c3ccco3)c2-c2ccc3c(c2)OCO3)cc1,?,-9%,29%,13µM*,0%,-6%
COc1ccc(/C=C(\C#N)C(=O)C(C)(C)n2cncn2)cc1,29%,2%,11%,3.7µM*,1%,-1%
O=C(O)/C=C\C(=O)Nc1ccccc1C#Cc1ccccc1,127%,11µM*,4%,89%,-30%,-16%
O=C(CCN1C(=O)C2C3CCC(C3)C2C1=O)OCC(=O)c1ccc(Cl)cc1 (configuration not stated),10%,16%,0%,-14%,-2%,-61%
Oc1ccc2ccccc2c1C=NCc1ccccc1,?,7%,42%,13µM*,-3%,-7%
CC(C)(C)c1ccc(C(=O)NC2CCN(Cc3ccccc3)CC2)cc1,?,?,-3%,3.3µM*,-1%,-3%
COc1ccc(N2C(=O)CC(N(C)CCc3ccc(OC)c(OC)c3)C2=O)cc1 (configuration not stated),9.3µM*,5%,5%,9%,-2%,1%
CCS(=O)(=O)N1CCC(C(=O)Oc2ccc(Cl)cc2)CC1,1%,0%,3%,3%,-1%,18%
CCC(=O)Nc1nc(C)c(-c2csc(Nc3cccc(C(=O)O)c3)n2)s1,98%,5%,-25%,?,-1%,/
Cn1c(SCC(=O)Nc2ccc3c(c2)OCO3)nnc1C(F)(F)F,/,-5%,-6%,/,2%,/
O=C(CC12CC3CC(CC(C3)C1)C2)NCc1ccc(F)cc1,0%,14%,10%,-23%,2%,-2%
CNC[C@@H](C)NC[C@@H](Cc1ccccc1)NCCc1ccccc1,?,?,104%,2.9µM*,-1%,5%
CCC(=O)NCCC(c1ccco1)c1ccccc1OC (configuration not stated),?,-21%,-2%,10µM*,-7%,?
O=c1cc(N2CCCCC2)c(-c2ccccc2)nn1Cc1c(Cl)cccc1Cl,?,?,-1%,10µM*,0%,18%
O=C(CSc1nnc(-c2cccc(F)c2)o1)N1CCCC1,80%,12%,15%,89%,2%,-3%
SMILES,Pf growth 48h,HCV inh,AMA1-RON2 inh,Pf growth 96h,SARS PLpro yeast,NS1 function inh
O=C(Nc1ccc(N2CCN(C(=O)c3ccccc3)CC2)cc1)c1cc2ccccc2o1,12µM*,?,-1%,/,-1%,-47%
Cc1cc(NC(=O)CCC(=O)N(c2ccccc2)C(C(=O)NCC2CCCO2)c2cccnc2)no1 (configuration not stated),-1%,-12%,10%,10µM*,3%,-6%
O=c1cc(Nc2ccc3c(c2)OCCO3)[nH]c(=O)n1-c1ccc(Cl)cc1,3%,4%,11%,2%,-1%,-32%
O=C(c1ccc2c(c1)OCO2)N(Cc1ccco1)C1(C(=O)NC2CCCCC2)CCCCC1,/,10µM*,-11%,57%,-12%,-14%
C[C@@H]1CN([C@@H](C)CO)C(=O)c2cc(N(C)C)ccc2O[C@@H](C)CCCCO[C@@H]1CN(C)Cc1ccc2c(c1)OCO2,/,/,-17%,/,/,/
COc1ccc(CCN2C(=O)C3C4C=CC(C3C2=O)C2C(=O)N(CCc3ccc(OC)c(OC)c3)C(=O)C42)cc1OC (configuration not stated),/,4.5µM*,15%,?,27%,-6%
COC(=O)c1ccc(OCCOc2ccccc2C)cc1,13%,2%,62%,1.3µM*,17%,-4%
Cc1cc(C)nc(SCC(=O)N(C)CC(=O)Nc2c(Cl)cccc2Cl)n1,17%,-8%,-14%,10%,-1%,/
CCc1nc2ccc(C(=O)N(CC)CCN(C)C)cn2c1N(C)C(=O)c1cccc(OC)c1,/,/,-1%,/,/,/
O=C(Nc1cccc(S(=O)(=O)c2cccc(NC(=O)c3ccco3)c2)c1)c1ccco1,13µM*,11µM*,2%,12µM*,1%,3%
CCOC(=O)C1CCN(Cc2c(O)ccc3ccccc23)CC1,?,-11%,5%,9.3µM*,-7%,0%
Cc1ccc(S(=O)(=O)N(CC(=O)Nc2ccc(Cl)cc2)C(=O)N2CCN(C)CC2)cc1,10%,6%,-13%,3%,-2%,/
CCC(O)(CC)C(=O)NN(C(=O)Nc1csc2c1CCCC2)c1ccccc1,1.7µM*,-17%,3%,1.3µM*,3%,4%
CCC(=O)c1ccc(OCC(=O)OCC(=O)N(CCC#N)c2ccc3c(c2)OCCO3)cc1,/,2%,8%,/,-1%,/
C#CCCC(=O)c1ccccc1/C=[N+](\[O-])c1ccccc1,1.2µM*,-5%,5%,?,5%,/
Oc1ccc2ccccc2c1CN1CC2CCC(CC2)C1,/,6%,-4%,/,/,/
CCOc1cc2c(cc1OCC)-n1cccc1C(c1ccc(OC)cc1)NC2 (configuration not stated),?,-29%,-22%,?,1%,2%
